Measured values from PubChem BioAssay (EPA / NIEHS).
Records with an inconclusive call do not appear. Activity calls are given as the source filed them. The calls were made as follows: active = hit-call score of the fitted dose curve at least 0.9, where 1 is the maximum; inconclusive = response in the unintended direction; inactive = score below 0.9.

target: Androgen receptor (Homo sapiens) (UniProt P10275); assay: ATG_AR_TRANS: Attagene TRANS-FACTORIAL HepG2 Assay for human Androgen Receptor (AR) (AID 2282973); conditions: HepG2 Attagene TRANS-FACTORIAL AR reporter transcription
Description: ATG_TRANS is a cell-based, multiplexed-readout assay that uses HepG2, a human liver cell line, with measurements taken at 24 hours after chemical dosing in a 24-well plate.ATG_AR_TRANS is one of 30 assay component(s) measured or calculated from the ATG_TRANS assay. It is designed to make measurements of mRNA induction, a form of inducible reporter, as detected with fluorescence intensity signals by Reverse transcription polymerase chain reaction (RT-PCR) and Capillary electrophoresis technology.Data from the assay component ATG_AR_TRANS was analyzed into 1 assay endpoint. This assay endpoint, ATG_AR_TRANS, was analyzed in the positive analysis fitting direction relative to DMSO as the negative control and baseline of activity. Using a type of inducible reporter, measures of mRNA for gain-of-signal activity can be used to understand the reporter gene at the transcription factor-level as they relate to the gene AR. Furthermore, this assay endpoint can be referred to as a primary readout, because this assay has produced multiple assay endpoints where this one serves a reporter gene function. To generalize the intended target to other relatable targets, this assay endpoint is annotated to the nuclear receptor intended target family, where the subfamily is steroidal.
Human liver HepG2 cells are transiently transfected with multiple reporter transcription units (MRTUs) in 6-well plates using FuGene 6 reagent (Roche; 3 ml FuGene/1 mg DNA). The MRTU constructs are regulated by a cis-regulating element (promoter). […] A major difference between the CIS and TRANS system is that in CIS activities of endogenous TFs are measured, whereas the TRANS assay evaluates changes in activities of exogenous, chimeric NR-Gal4 proteins. […] At the end of 24 hour incubation, total RNA was isolated using TriZol reagent (Invitrogen). The isolated RNA is then reverse-transcribed using oligo(dT) primer and Mo-MLV reverse transcriptase (Invitrogen) with DNAse I (Ambion) treatment for 30 min. The one-tenth of the produced cDNA was amplified by PCR using Taq DNA polymerase (Invitrogen) and two reporter sequence-specific primers. The PCR products were fluorescently labeled by primer extension with 6-arboxyfluorescein (6-FAM) 5'-labeled reporter sequence-specific primer (2 min at 95 C, 20 s at 68 C and 10 min at 72 C) and these products were digested with 5U of HpaI (New England Biolabs) for 2h at 37 C. The fragments were purified using Qiaquick PCR columns (Qiagen), analyzed on an ABI 3130xL genetic analyzer (Applied Biosystems) with peak positions identified by using a set of X-rhodamine (ROX)-labeled MapMarker1000 molecular weight standards (BioVentures). The raw capillary electrophoresis data was processed using Attagraph software (Attagene).

Chain of Androgen receptor (Homo sapiens) (P10275 whole entry, looked up): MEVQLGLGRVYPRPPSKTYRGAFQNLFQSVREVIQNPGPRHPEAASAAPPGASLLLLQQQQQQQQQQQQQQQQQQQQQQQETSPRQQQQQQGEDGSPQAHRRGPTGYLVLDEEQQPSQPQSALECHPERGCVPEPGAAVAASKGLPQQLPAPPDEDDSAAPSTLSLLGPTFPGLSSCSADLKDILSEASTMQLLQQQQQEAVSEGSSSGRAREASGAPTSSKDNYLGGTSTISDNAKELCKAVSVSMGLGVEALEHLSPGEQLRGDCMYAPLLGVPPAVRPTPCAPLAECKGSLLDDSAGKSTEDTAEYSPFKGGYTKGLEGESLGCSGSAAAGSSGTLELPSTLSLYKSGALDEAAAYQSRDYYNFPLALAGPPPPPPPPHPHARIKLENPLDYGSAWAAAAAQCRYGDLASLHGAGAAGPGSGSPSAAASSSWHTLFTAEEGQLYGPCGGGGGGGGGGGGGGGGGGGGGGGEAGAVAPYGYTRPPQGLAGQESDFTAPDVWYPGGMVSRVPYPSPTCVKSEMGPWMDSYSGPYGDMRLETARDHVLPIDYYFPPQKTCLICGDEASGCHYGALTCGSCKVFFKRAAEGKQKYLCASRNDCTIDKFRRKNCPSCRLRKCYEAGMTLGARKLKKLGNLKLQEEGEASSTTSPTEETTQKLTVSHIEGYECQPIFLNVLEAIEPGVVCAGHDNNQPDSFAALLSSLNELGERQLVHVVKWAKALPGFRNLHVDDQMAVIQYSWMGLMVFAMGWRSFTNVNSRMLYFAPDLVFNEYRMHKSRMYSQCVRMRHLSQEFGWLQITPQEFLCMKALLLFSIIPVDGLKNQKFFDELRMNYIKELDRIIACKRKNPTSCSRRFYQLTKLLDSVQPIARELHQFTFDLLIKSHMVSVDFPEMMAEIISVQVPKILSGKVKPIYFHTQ

SMILES | outcome
CN(C)C(=S)SSC(=S)N(C)C | inactive
CO/C=C(/C(=O)OC)c1ccccc1Oc1cc(Oc2ccccc2C#N)ncn1 | inactive
N#CC(CCc1ccc(Cl)cc1)(Cn1cncn1)c1ccccc1 (stereo unspecified) | inactive
N#Cc1nn(-c2c(Cl)cc(C(F)(F)F)cc2Cl)c(N)c1S(=O)C(F)(F)F (stereo unspecified) | inactive
O=C(Nc1ccccc1)Nc1ccnc(Cl)c1 | inactive
CCCC1COC(Cn2cncn2)(c2ccc(Cl)cc2Cl)O1 (stereo unspecified) | inactive
CC(C)Oc1cc(-n2nc(C(C)(C)C)oc2=O)c(Cl)cc1Cl | inactive
CCOC(=O)CC(SP(=S)(OC)OC)C(=O)OCC (stereo unspecified) | inactive
COc1nc(C)nc(NC(=O)NS(=O)(=O)c2ccccc2CCC(F)(F)F)n1 | inactive
Cc1ccc(-c2c(Cl)nc(C#N)n2S(=O)(=O)N(C)C)cc1 | inactive
Cc1cc(Cl)ccc1OCC(=O)O | inactive
